Compound activity (PubChem)
PINK1 modulator: modulators of PINK1 expression; PINK1 immunofluorescence, high-content cytometry, 24 h; Potency, µM (titrated, usually from 76.6 µM), usual class: activators; actives 0.2% (n = 410,000); active = well fitted activation curve with a large enough effect; inconclusive = small, poorly fitted or top-dose-only effect; cell line not stated here; also: nearly all actives have a fitted effect of over 65% in size
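Decision-based qHTS: stable cells, 24 h exposure to five compound concentrations, CCCP as control. Fixed cells stained for PINK1 plus nuclear, mitochondrial and cell markers, cytometer read.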
KB-3-1 tox: KB-3-1 parental cell cytotoxicity; Potency, µM (series often up to 46.1 µM), hits mostly cytotoxic; actives 1.4% (n = 400,000); KB-3-1 viability, CellTiter-Glo ATP luminescence, 72 h; AID 1347075; also: nearly all actives have a fitted effect of over 60% in size
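KB-3-1 parental drug-naive adenocarcinoma cells in DMEM/10% FBS, incubated 72 h at 37 C with pin-transferred compounds across a concentration series. Viability by CellTiter-Glo luminescence; concentration-response curves fitted after normalization.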
KB-V1 cytotox: KB-V1 MDR subline cytotoxicity. actives 3.4% (n = 400,000). Potency, µM (top dose mostly 46.1 µM), hits mostly cytotoxic. AID 1347076. KB-V1 MDR cells viability, CellTiter-Glo, 72 h; also: nearly all actives have a fitted effect of over 60% in size
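Readout: CellTiter-Glo luminescence, 10 min after addition. Cells: KB-V1 MDR subline, 72 h at 37 degrees C with compound. Analysis: corrected, normalized data fitted to concentration-effect curves.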
SW480 rereplic: DNA re-replication induction in SW480 cells; Potency, µM (doses to about 46.1 µM), actives largely listed as activators; SW480 DNA re-replication, Hoechst DNA content imaging, 48 h; actives 1.8% (n = 340,000); AID 624297; also: nearly all actives have a fitted effect of over 55% in size
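SW480 cells exposed to compounds for 48 hr at 37 C, 5% CO2, then Hoechst-stained 40 min. Nuclear DNA content imaged by fluorescence scanning (405 nm excitation, 500-530 nm emission); re-replication scored as increased high-intensity nuclei.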
ALOX12 inh: blocks human arachidonate 12S-lipoxygenase; P18054; purified 12hLO, xylenol orange hydroperoxide absorbance; Potency, µM (titrated, usually from 108 µM), most hits filed as inhibitors; actives 1.1% (n = 580,000)
Target sequence (P18054 whole entry, looked up): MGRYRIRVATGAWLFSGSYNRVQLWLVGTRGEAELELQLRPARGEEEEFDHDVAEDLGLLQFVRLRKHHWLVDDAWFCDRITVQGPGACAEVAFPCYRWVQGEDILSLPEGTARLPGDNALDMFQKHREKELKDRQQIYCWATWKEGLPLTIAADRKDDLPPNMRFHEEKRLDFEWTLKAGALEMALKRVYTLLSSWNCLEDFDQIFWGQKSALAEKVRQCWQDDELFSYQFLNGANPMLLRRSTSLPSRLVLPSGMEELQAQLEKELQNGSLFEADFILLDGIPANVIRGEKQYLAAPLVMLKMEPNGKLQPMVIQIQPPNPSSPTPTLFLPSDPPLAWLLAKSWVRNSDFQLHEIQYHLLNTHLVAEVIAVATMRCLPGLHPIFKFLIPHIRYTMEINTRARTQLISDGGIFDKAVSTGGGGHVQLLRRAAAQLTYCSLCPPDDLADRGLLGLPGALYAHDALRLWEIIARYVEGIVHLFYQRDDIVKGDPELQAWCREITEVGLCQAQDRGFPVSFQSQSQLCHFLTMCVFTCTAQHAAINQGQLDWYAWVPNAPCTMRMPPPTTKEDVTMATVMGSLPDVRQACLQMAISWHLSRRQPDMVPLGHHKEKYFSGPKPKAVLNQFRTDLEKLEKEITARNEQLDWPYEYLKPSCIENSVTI
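Purified human 12hLO at 150 nM in 25 mM Hepes, 0.01% Triton X-100, pH 7.0, preincubated 15 min at room temperature with compound. Reaction started with 40 uM arachidonic acid, 30 min at room temperature. Hydroperoxide measured by Fe-xylenol orange, 573/405 nm absorbance ratio.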
MCF10A rerep: induces DNA re-replication in MCF 10a normal breast cells. actives 2.9% (n = 350,000). Potency, µM (doses to about 46.1 µM), usual class: activators. MCF 10A DNA re-replication, Hoechst nuclear intensity, 48 h; also: nearly all actives have a fitted effect of over 50% in size
Each line names hits and unclear results; the compound was inactive in the other large screens. Only some compounds are listed: those with a hit (about 5.8% of all), similar ones and a draw of the others. Unless noted, calls follow the shape of the dose curve; as a rule, active = well fitted curve in the direction sought with a large enough effect; inconclusive = small, poorly fitted or top-dose-only effect, or another doubt; inactive = no such curve, though single readings can be large; an effect the other way counts as inactive or inconclusive.

Cc1nc(-c2ccccc2)sc1-c1n[nH]c(=S)n1C	KB-V1 cytotox inconclusive, SW480 rereplic 23µM, ALOX12 inh inconclusive
CCc1ccc2nc(SCC(=O)N(CC)CC)c(C#N)cc2c1	KB-V1 cytotox 13µM, MCF10A rerep inconclusive
O=C(COC(=O)CNC(=O)c1ccccc1Cl)Nc1cc(C(F)(F)F)ccc1Cl	MCF10A rerep 15µM
CN1CCc2c(sc3nc(SCC(N)=O)n(-c4ccc(Cl)cc4)c(=O)c23)C1	SW480 rereplic inconclusive, ALOX12 inh inconclusive, MCF10A rerep 16µM
COc1ccccc1CC(=O)N1CCN(C(=O)c2nnn3c2COC(c2ccc(C)cc2)C3)CC1 (stereo unspecified)	none (no result: PINK1 modulator, KB-3-1 tox, KB-V1 cytotox, SW480 rereplic, MCF10A rerep)
COc1ccc(-n2c(=O)c(CCC(=O)N3CCN(c4cccc(OC)c4)CC3)nc3ccccc32)cc1	none (no result: SW480 rereplic, MCF10A rerep)
NC(=O)NC(=O)COC(=O)/C=C/c1cccc(Br)c1	none
NCc1cc(Br)ccc1OC(F)F	none (no result: PINK1 modulator, KB-3-1 tox, KB-V1 cytotox, SW480 rereplic, MCF10A rerep)
COc1ccc(C2=NN(c3ccccc3)C(c3ccc(OC)c(OC)c3)C2)cc1 (stereo unspecified)	KB-3-1 tox inconclusive, SW480 rereplic 14.6µM, MCF10A rerep inconclusive
O=C(Nc1ccc2[nH]c(=O)[nH]c2c1)c1nn(-c2ccc(F)cc2)c2c1CCCC2	none (no result: PINK1 modulator, KB-3-1 tox, KB-V1 cytotox, SW480 rereplic, MCF10A rerep)
CCCOc1ccccc1/C=C1\SC(N2CCCCC2)=NC1=O	KB-3-1 tox 7.3µM, MCF10A rerep inconclusive
O=C(NCc1ccccc1C(F)(F)F)c1n[nH]c2c1CCCC2	none (no result: PINK1 modulator, KB-3-1 tox, KB-V1 cytotox, SW480 rereplic, MCF10A rerep)
Nc1cc(-c2ccc(Cl)cc2)nn1-c1ccccc1	none
O=C(NC1CC1)c1cc(=O)c2cc(Cl)ccc2o1	none (no result: PINK1 modulator, KB-3-1 tox, KB-V1 cytotox, SW480 rereplic, MCF10A rerep)
CCc1ccc(CNC(=O)COC(=O)c2ccc(Cl)cc2)cc1	none (no result: PINK1 modulator, KB-3-1 tox, KB-V1 cytotox, SW480 rereplic, MCF10A rerep)
Cc1ccc(NC(=O)C(Sc2ccc(S(=O)(=O)N3CCOCC3)cn2)c2ccccc2)cc1 (stereo unspecified)	none (no result: PINK1 modulator, KB-3-1 tox, KB-V1 cytotox, SW480 rereplic, MCF10A rerep)
Fc1cc(F)c2nc(Nc3nc4cc5c(cc4s3)OCO5)sc2c1	MCF10A rerep 15µM
O=C(CSc1nncn1CCc1cccs1)Nc1ccccc1	none (no result: PINK1 modulator, KB-3-1 tox, KB-V1 cytotox, SW480 rereplic, MCF10A rerep)
O=C(CCS(=O)(=O)c1ccccc1)Nc1nnc(C(F)(F)F)s1	KB-3-1 tox inconclusive, KB-V1 cytotox inconclusive, SW480 rereplic 13µM, MCF10A rerep 23µM
COc1ccc2cc(Br)ccc2c1CC(=O)NC(C)C	KB-V1 cytotox inconclusive
Cc1nn(Cc2c(F)c(F)c(F)c(F)c2F)c(C)c1NC(=O)c1cccc(COc2ccccc2Cl)c1	KB-V1 cytotox 2.6µM
O=C(Nc1cccc(C(=O)N2CCCc3ccccc32)c1)c1ccccc1	KB-3-1 tox inconclusive, KB-V1 cytotox 21µM, SW480 rereplic inconclusive, MCF10A rerep 15µM
Cc1nn(-c2ccc3nncn3n2)c2c1C(c1ccc(OC(C)C)cc1)CC(=O)N2 (stereo unspecified)	none (no result: PINK1 modulator, KB-3-1 tox, KB-V1 cytotox, SW480 rereplic, MCF10A rerep)
O=C1NCCC/C1=N\Nc1ccc(Br)cc1	ALOX12 inh inconclusive, MCF10A rerep inconclusive
Cc1ccc2[nH]c(=O)c(CN(CCO)Cc3nnnn3Cc3ccco3)cc2c1	KB-3-1 tox inconclusive, KB-V1 cytotox inconclusive (no result: SW480 rereplic, ALOX12 inh, MCF10A rerep)
Cc1ccc(-c2csc(N(C)C(=O)c3c(C)nn(-c4ccccc4)c3Cl)n2)cc1	KB-V1 cytotox inconclusive, MCF10A rerep 5.8µM
CC1(c2ccccn2)Nc2ccccc2-c2nc3ccccc3n21 (stereo unspecified)	KB-V1 cytotox 16µM
CC(=O)c1sc(-c2ccccc2)cc1N	KB-V1 cytotox inconclusive
O=C(CCc1c[nH]c2ccccc12)N1CCN(C(=O)c2ccco2)CC1	none (no result: PINK1 modulator, KB-3-1 tox, KB-V1 cytotox, SW480 rereplic, MCF10A rerep)
Cc1ccc2cc(CN(CCCN3CCOCC3)C(c3nnnn3Cc3ccco3)C(C)C)c(=O)[nH]c2c1C (stereo unspecified)	SW480 rereplic 20.6µM, MCF10A rerep inconclusive
Cc1ccc(NC(=O)c2ccccc2NS(=O)(=O)c2ccc(Cl)s2)cc1	PINK1 modulator 20µM, KB-3-1 tox 10µM, KB-V1 cytotox 7.3µM, SW480 rereplic inconclusive, ALOX12 inh inconclusive, MCF10A rerep 9.2µM
COc1ccc(C)cc1NC(=O)N1CCN(c2nnc(C)c3c(C)n(-c4ccccc4)nc23)CC1	PINK1 modulator 28.2µM (no result: SW480 rereplic, MCF10A rerep)
Oc1cccc(C2c3[nH]c4ccccc4c3CCN2Cc2ccoc2)c1 (stereo unspecified)	none
COc1ccccc1OCCN1CSC(=S)N(C)C1	KB-3-1 tox 5.2µM, KB-V1 cytotox inconclusive, SW480 rereplic 2.6µM, MCF10A rerep 7.3µM
N#Cc1nc(/C=C/c2ccccc2)oc1NCCCN1CCOCC1	KB-V1 cytotox inconclusive, SW480 rereplic inconclusive, MCF10A rerep 23µM
COc1ccc(C(=O)N2CCCc3ccccc32)cc1OC	none
Oc1ccc(C2=NN(c3ccccc3)C(c3ccc(F)cc3)C2)cc1 (stereo unspecified)	SW480 rereplic 23.1µM, ALOX12 inh inconclusive, MCF10A rerep 5.8µM
C#CCN(C[C@@H]1[C@@H](OC(=O)NCc2ccco2)[C@@H](OC(=O)NCc2ccco2)Cn2c(=O)n(CCCCCC)c(=O)n21)S(=O)(=O)c1ccc(C)cc1	KB-3-1 tox inconclusive, ALOX12 inh inconclusive (no result: SW480 rereplic, MCF10A rerep)
NC(=O)c1c(NC(=O)c2ccccc2Cl)sc2c1CCC2	ALOX12 inh 28µM
CC(C)C(=O)N1CCN(c2ccc([N+](=O)[O-])cc2Cl)CC1	KB-V1 cytotox 21µM
COc1ccc(CN2CCC(n3nccc3NC(=O)C3CCCC3)CC2)cc1	none
